Most compounds without a hit are left out; they make up all but 4% or so of the library.
HIF-2a inh: HIF-2a inhibition | inhibition, % at 18.8 µM | hit rate 0.72% among 360,000 | AID 624352 | 786-0 RCC cells HIF-2a reporter, luciferase luminescence, overnight;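 active means inhibition of the luminescence signal of 40% or more relative to plate controls, in a single-dose primary screen at 18.75 µM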
TROY NFkB inh: TROY signaling inhibition; Q293 LMP1-TROYcd NF-kB luciferase reporter, 4 h; inhibition, % at 10 µM; hit rate 0.98% among 360,000;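 active means compounds whose plate-normalised and pattern-corrected inhibition of the luciferase reporter signal at the single screening dose is 50% or more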
TWEAK-Fn14 inh: TWEAK-Fn14 signaling inhibition; TWEAK-stimulated Fn14 reporter cells, luciferase luminescence, 8 h; hit rate 2% among 360,000; inhibition, % at 10 µM; AID 1159606; in the data active means inhibition above about 50%
Peg3 promoter: inhibitors of Peg3 promoter; HeLa PEG-Prom luciferase reporter, luminescence, overnight; inhibition, % at 20 µM; hit rate 1.7% among 360,000; AID 588405;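 active means inhibition of at least 50% at 20 µM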
CF NFkB inh: cystic fibrosis NF-kB activation inhibition; KKLEB NF-kB-GFP reporter, PAF-induced, GFP fluorescence overnight; AID 588850; inhibition, % at 5 µM; hit rate 0.86% among 360,000;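 active means at least 50% inhibition at 5 µM, scaled per plate between neutral and stimulator controls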;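 further: PAF is a Pseudomonas aeruginosa culture filtrate used as stimulus; plate controls were PAF-stimulated DMSO wells for no effect and unstimulated DMSO wells for full effect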
KKLEB tox: counter-screen for CF NF-kB inhibitors: cytotoxicity. KKLEB CF airway cells viability, ATPlite luminescence, overnight; hits give low values; cells stimulated with P. aeruginosa culture filtrate. activity change (cytotoxicity), % at 5 µM. hit rate 0.36% among 360,000. AID 602141;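 active means corrected activity change at or below -50% at 5 µM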
CF NFkB conf: CF NF-kB inhibition confirmation, single concentration; inhibition, % at 5 µM; hit rate 64% among 1,300; shares compounds with CF NFkB inh; AID 602472; KKLEB CF airway cells, PAF-induced NF-kB-GFP fluorescence, overnight; in the data active means inhibition above about 40%;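 further: stimulus PAF is a Pseudomonas aeruginosa filtrate and not platelet activating factor; plate controls were DMSO wells with stimulus for no effect and unstimulated DMSO wells for full effect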
Active calls of the source: *; · = not tested or not shown; ! = not active in a repeat.

SMILES	HIF-2a inh	TROY NFkB inh	TWEAK-Fn14 inh	Peg3 promoter	CF NFkB inh	KKLEB tox	CF NFkB conf
FC(F)(F)c1cccc(/C=N/NC(=S)NC2CCCCC2)c1	-25	12	-14	19	3	3	·
O=C(O)C1C2C=CC(C2)C1C(=O)NCc1cccc(Cl)c1 (configuration not stated)	18	8	6	8	22	-4	·
O=C(Nc1ccc2ccccc2c1)c1ccccc1O	-49	59*	90*	-74	52*	-18	79*
Cc1cc(C(=O)Nc2ccc(S(=O)(=O)N3CCCC3)cc2)no1	-1	1	17	13	7	-7	·
Cc1c2ccncc2cc2c1[nH]c1ccccc12	18	15	43	50	55*	-46	21
Cc1ccc(-c2ccc(=O)n(Cc3cc(C)ccc3C)n2)cc1	24	7	8	36	23	-6	·
COc1ccc(NC(=O)Nc2nnc(-c3ccncc3)s2)cc1	-174	5	43	-106	58*	-21	53*
COc1cc(CNCCc2ccc(S(N)(=O)=O)cc2)ccc1OCC(=O)NC1CCCCC1	18	-40	-22	-8	10	-1	·
COc1ccc(COC(=O)C2=C(C)NC(=O)NC2c2ccc(OC)cc2)cc1 (configuration not stated)	26	24	29	34	53*	8	51*
Cc1nc2c(=O)n(C)c(=O)n(C)c2nc1Cl	39	32	50*	108*	75*	9	-12
COc1ccc(CN(CCC(c2ccc(F)cc2)C2CCOC(C)(C)C2)C(=O)c2ccco2)cc1 (configuration not stated)	2	11	27	51*	74*	-15	49*
COc1ccc2ccc(O)c(CN3CCN(S(=O)(=O)c4cc([N+](=O)[O-])ccc4C)CC3)c2c1	10	11	3	4	26	-8	·
COc1ccc2[nH]c3c(c2c1)CCN1C(=O)C(CC(=O)NC/C=C(\C)CCC=C(C)C)C[C@H](C(=O)N(C(C)C)C(C)C)[C@@]31C (some centres not stated)	4	31	43	23	27	7	·
O=C(CCS(=O)(=O)c1ccccc1)N(CCCN1CCOCC1)c1nc2ccc(F)cc2s1	-180	13	16	94*	59*	-38	2
COc1ccc(OC)c(-c2nnc3n2N=C(c2ccc(OC)c(OCC4CC4)c2)CS3)c1	29	48	17	33	60*	7	84*
CN(C)C(=S)N=c1ssc(=S)n1Cc1cccnc1	2	6	6	19	16	-23	·
CC(=O)Nc1cccc(N2CCCC2=O)c1	10	2	11	6	-3	7	·
CC(=O)N/C(=C/c1ccccc1)c1ccccc1	-26	-11	10	-21	2	13	·
Cc1cc(S(=O)(=O)/N=C(\N)c2ccc(C(N)=O)cc2)cc(C)c1F	14	-10	17	9	-6	-1	·
O=C(Cc1ccccc1)Nc1cccc([N+](=O)[O-])c1	-3	5	-5	-1	7	-9	·
CC1=C(/C=C/C(C)=C/C=C/C(C)=C\C(=O)O)C(C)(C)CCC1	13	2	10	-20	66*	-9	70*
C=C1C(=O)O[C@@H]2[C@H]1CC[C@H](C)[C@]1(O)CCC(=O)[C@@]21C	-16	-12	28	46	54*	-19	78*
O=C(COc1ccc(Cl)cc1)Nc1ncc([N+](=O)[O-])s1	-240	48	79*	-111	57*	-49	75*
O=C(O)Cn1cnc2scc(-c3ccccc3)c2c1=O	11	13	7	8	4	2	·
CCOc1ccccc1NC(=S)Nc1ccc2cn[nH]c2c1	-60	17	23	-53	58*	2	67*
SMILES	HIF-2a inh	TROY NFkB inh	TWEAK-Fn14 inh	Peg3 promoter	CF NFkB inh	KKLEB tox	CF NFkB conf
CCOc1cc(/C=N\NC(=O)c2ccc(NC(=O)CC)cc2)ccc1OC(=O)c1ccccc1	-1	-36	-100	71*	51*	-34	9
COc1ccc(Cl)cc1NC(=O)c1nnn(CC(=O)Nc2ccc(OC)c(OC)c2)c1N	-1	4	-33	22	50*	-24	4
NNC(=O)c1[nH]c2ccc([N+](=O)[O-])cc2c1-c1ccccc1	13	22	-7	19	-14	9	·
CCc1nnc(NS(=O)(=O)c2ccc(N/C=C(\C=O)c3nc4cc(Cl)ccc4o3)cc2)s1	-2	24	19	-8	-6	-2	·
COc1ccc(NC(=O)Cn2nnc(C(=O)NCc3ccc(C)cc3)c2N)cc1Cl	1	-5	-3	7	58*	-37	10
CCN1CCN(Cc2ccc(NC(=O)c3ccc(C)c(NC(=O)c4cccc5[nH]ccc45)c3)cc2C(F)(F)F)CC1	-23	-28	-172	42	54*!	-15	49*
Cc1cc(Cl)ccc1NC(=O)NC1CCN(S(=O)(=O)c2ccc(F)cc2)CC1	24	4	-7	19	8	5	·
CN(C)S(=O)(=O)c1cccc(NC(=O)COC(=O)c2ccc3ccccc3n2)c1	21	1	-14	12	-26	16	·
COc1cc(/C=N/NC(N)=S)ccc1OC(=O)c1ccc(C)cc1	-13	9	8	-24	-3	6	·
COc1ccc(S(=O)(=O)N2c3cc(C)ccc3OCC2C(C)(C)C)cc1 (configuration not stated)	11	22	17	18	50*	-38	59*
CC(NC(=O)c1ccc([N+](=O)[O-])o1)C1CC2CCC1C2 (configuration not stated)	7	-10	18	41	62*	-9	25
O=c1cc(NCCO)c2ccccc2o1	18	18	-4	13	-13	-1	·
CCOC(=O)c1c(C)cc2c(CO)n[nH]c(=O)c2c1C	10	20	29	27	51*	-14	48*
CN(c1cccc(Cl)c1)S(=O)(=O)c1cccc(C(=O)Nc2nc3ccccc3[nH]2)c1	-147	35	74*	76*	80*	-16	47*
CCOc1ccc(CNCCc2ccc(S(N)(=O)=O)cc2)cc1	6	-14	2	-1	-14	16	·
CC(C)c1ccc(O)c(=O)cc1	0	6	12	12	4	5	·
